This note sets out measurements from PubChem BioAssay (EPA / NIEHS).

Active and inactive are the calls of the source. How the source made its calls: active means hit-call score of the fitted dose curve at least 0.9, where 1 is the maximum; inactive means score below 0.9.

The assay is described as follows: APR_HepG2_CellLoss_1hr: Apredica 1-hour HepG2 Assay for Cell Loss (AID 2282668).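 Further: curves fitted both ways against DMSO so gain or loss of cells counts.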 Conditions: high-content imaging. On the procedure: APR_HepG2_1hr is a cell-based, multiplexed-readout assay that uses HepG2, a human liver cell line, with measurements taken at 1 hour after chemical dosing in a 384-well plate.APR_HepG2_CellLoss_1hr is one of 10 assay component(s) measured or calculated from the APR_HepG2_1hr assay. It is designed to make measurements of cell number, a form of viability reporter, as detected with fluorescence intensity signals by HCS Fluorescent Imaging technology.Data from the assay component APR_HepG2_CellLoss_1hr was analyzed into 1 assay endpoint. This assay endpoint, APR_HepG2_CellLoss_1hr, was analyzed with bidirectional fitting relative to DMSO as the negative control and baseline of activity. Using a type of viability reporter, measures of all nuclear dna for gain or loss-of-signal activity can be used to understand the viability at the cellular-level. Furthermore, this assay endpoint can be referred to as a secondary readout, because this assay has produced multiple assay endpoints where this one serves a viability function. To generalize the intended target to other relatable targets, this assay endpoint is annotated to the cell cycle intended target family, where the subfamily is proliferation.
Cells were treated with dimethyl sulfoxide (DMSO) as a solvent control at a final concentration of 0.5% v/v or with compounds in DMSO with a resulting final DMSO concentration of 0.5% v/v. Compound treatment was done at concentrations of 0.39, 0.78, 1.56, 3.12, 6.24, 12.5, 25, 50, 100, and 200 uM in duplicate on each plate. Cells were treated with compounds for 1, 24, or 72 hr. Carbonyl […] m-chloro-phenylhydrazone (CCCP) and taxol were used as positive controls for mitochondrial function and cytoskeletal stability, respectively; DMSO served as the negative control for this experiment. Cells were fixed by the direct addition of 50 uL formaldehyde in Hank's Balanced Salt Solution (HBSS) to a final concentration of 3.7%. After incubation in the fixation medium for 30 min at room temperature (293-298 K), cells were rinsed twice with HBSS and treated with cell permeabilization buffer (16 uL of 0.5% Triton X-100) for 10 min at room temperature (293-298 K) before labeling. For mitochondrial membrane potential and mitochondrial measurements, pre-fixed cells were incubated with 50 uL of MitoTracker Red CMXRos (Invitrogen) at a concentration of 250 nM for 30 min before fixation. In the remaining cases, post-fixed cells were labeled by incubation with a multiplexed mixture of primary antibodies in HBSS for 60 min at room temperature (293-298 K) to detect immunoreactivity of c-Jun (1:500), phospho-histone H3 (1:100), phospho-histone H2A.x (1:200), p53 (1:400), alpha-tubulin (1:200) and Hoechst 33342 (2 ug/mL). Cells were labeled for multiplexed imaging on two separate plates: a) Hoechst 33342, MitoTracker Red, phospho-histone H3, and alpha-tubulin, and b) Hoechst 33342, phospho-histone H2A.x, and c-Jun. A final rinse with HBSS (50 uL) was performed before analysis. The primary and secondary antibodies for the proteins were phospho-histone H3 (rabbit anti-phospho-histone H3 and FITC-donkey anti-rabbit IgG), phospho-histone H2A.x (mouse anti-phospho-histone H2A.x and FITC-donkey anti-mouse IgG), c-Jun (rabbit anti-phospho-c-Jun and Cy3-donkey anti-rabbit IgG), p53 (sheep anti-p53 and Cy5-donkey anti-sheep IgG), alpha-tubulin (mouse anti-alpha-tubulin and Cy5-donkey anti-mouse IgG). These antibodies are available as the CellCiphr HepG2 assay kit (Millipore).Digital images of each well were captured using a Cellomics ArrayScan VTI (Thermo Scientific Cellomics) (0.8 NA objective, 0.63x optical coupler, and XF-93 filter set) at 20x magnification. The images were acquired using the autofocus feature of the ArrayScan instrument, which entails the following steps. First, the camera focuses on channel 1 (Hoechst 33342), where nuclei are identified. Second, a Z offset of 1 um is used for capturing mitochondria (MitoTracker Red). […]
Consider `O=P(O)(O)CCCl`, for which the result was inactive.

`Clc1cccc(C(Cl)(Cl)Cl)n1`: the compound was called inactive.

Regarding `COCC(=O)N(c1c(C)cccc1C)C(C)C(=O)OC` (stereo not given), the result was inactive.

Regarding `COCc1cnc(C2=NC(C)(C(C)C)C(=O)N2)c(C(=O)O)c1` (stereo not given), the outcome was inactive.

As to `COC(=O)N(C(=O)N1CO[C@@]2(C(=O)OC)Cc3cc(Cl)ccc3C2=N1)c1ccc(OC(F)(F)F)cc1`, the call was inactive.

Consider `COC(=O)NC(=S)Nc1ccccc1NC(=S)NC(=O)OC`, for which the outcome was inactive.

As for `CC(C)NC(=O)N1CC(=O)N(c2cc(Cl)cc(Cl)c2)C1=O`, the result was inactive.

On to `CCSC(=O)N1CCCCCC1`, for which the outcome was inactive.

In the case of `N#Cc1c(Cl)cccc1Cl`, the call was inactive.

Take `CCCCOCN(C(=O)CCl)c1c(CC)cccc1CC`: the call was inactive.

For `O=C1C2CC=CCC2C(=O)N1SC(Cl)(Cl)Cl` (stereo not given), the outcome was inactive.

For `COc1ccc(-c2ccccc2)cc1NNC(=O)OC(C)C`, the call was inactive.

On to `CC1(C)C(C(=O)OC(C#N)c2cccc(Oc3ccccc3)c2)C1(C)C` (stereo not given), for which the call was inactive.

With `Cc1nc(N(C)C)nc(OC(=O)N(C)C)c1C`, the call was inactive.

Consider `CC1(C)C(C=C(Cl)Cl)C1C(=O)OC(C#N)c1cccc(Oc2ccccc2)c1` (stereo not given), for which the result was inactive.

Take `Nc1c(Cl)c(F)nc(OCC(=O)O)c1Cl`: the compound was called inactive.

As for `CC(C)N1C(=O)N(c2ccccc2)CSC1=NC(C)(C)C`, the compound was called inactive.

Consider `CNC(=O)Oc1cccc2ccccc12`, for which the call was inactive.

For `COP(=S)(OC)SCn1nnc2ccccc2c1=O`, the compound was called inactive.

For the compound `N#CN=C1SCCN1Cc1ccc(Cl)nc1`, the call was inactive.

For the compound `CC(C)C1(C)N=C(c2ncccc2C(=O)O)NC1=O` (stereo not given), the result was inactive.

On to `O=c1n(Cl)c(=O)n(Cl)c(=O)n1Cl`, for which the result was inactive.

Regarding `CC(C)N1C(=O)c2ccccc2NS1(=O)=O`, the outcome was inactive.

Turning to `CC(C)Oc1cccc(NC(=O)c2ccccc2C(F)(F)F)c1`, the outcome was inactive.

Consider `CC1(C)CCC(=Cc2ccc(Cl)cc2)C1(O)Cn1cncn1` (stereo not given), for which the compound was classed as inactive.

As for `C=C(C)CN(CC)c1c([N+](=O)[O-])cc(C(F)(F)F)cc1[N+](=O)[O-]`, the call was inactive.

As to `CCOP(=S)(OCC)Oc1nc(Cl)n(C(C)C)n1`, the outcome was inactive.

For the compound `CO/N=C(/C1=NOCCO1)c1ccccc1Oc1ncnc(Oc2ccccc2Cl)c1F`, the outcome was inactive.

As for `COC(=O)NS(=O)(=O)c1ccc(N)cc1`, the result was inactive.

`Cc1cnc(C2=NC(C)(C(C)C)C(=O)N2)c(C(=O)O)c1` (stereo not given): the compound was classed as inactive.

With `CC(C)=CC1C(C(=O)OCc2coc(Cc3ccccc3)c2)C1(C)C` (stereo not given), the call was inactive.

`Nc1c(Cl)c(Cl)nc(C(=O)O)c1Cl`: the call was inactive.

Turning to `C=CCOC(=O)C(C)(C)OC(=O)c1cc(-n2c(=O)cc(C(F)(F)F)n(C)c2=O)ccc1Cl`, the call was inactive.

For `CNC(=O)N(C)c1nnc(C(C)(C)C)s1`, the result was inactive.

For the compound `COc1cc(Cl)c(OC)cc1Cl`, the compound was called inactive.

Turning to `CCC(C)n1c(=O)[nH]c(C)c(Br)c1=O` (stereo not given), the outcome was inactive.

On to `CSC(=O)c1c(C(F)F)nc(C(F)(F)F)c(C(=O)SC)c1CC(C)C`, for which the compound was called inactive.

As to `Nc1cnn(-c2ccccc2)c(=O)c1Cl`, the compound was classed as inactive.

With `CCCC(=NOCC)C1=C(O)CC(CC(C)SCC)CC1=O` (stereo not given), the compound was classed as inactive.

For the compound `CN/C(=N\[N+](=O)[O-])NCc1cnc(Cl)s1`, the result was inactive.
